From PubChem BioAssay
Shown are actives, neighbours in structure and some others; about 4.6% of the full set was active somewhere.
Wee1 degr inh = human Wee1 degradation inhibition, primary screen; HeLa Luc-Wee1K328M stability, luciferase luminescence; 100% = proteasome inhibitor MG132 effect; reporter increase, % at 5 µM; actives 1.2% (n = 220,000); P30291;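 active = activation above the mean of all tested compounds plus 3 SD, set per screening run, cut at about 8.8% in these data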;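 also: cells exposed to compound for 20 h before luminescence read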
Target sequence (P30291 whole entry K328M): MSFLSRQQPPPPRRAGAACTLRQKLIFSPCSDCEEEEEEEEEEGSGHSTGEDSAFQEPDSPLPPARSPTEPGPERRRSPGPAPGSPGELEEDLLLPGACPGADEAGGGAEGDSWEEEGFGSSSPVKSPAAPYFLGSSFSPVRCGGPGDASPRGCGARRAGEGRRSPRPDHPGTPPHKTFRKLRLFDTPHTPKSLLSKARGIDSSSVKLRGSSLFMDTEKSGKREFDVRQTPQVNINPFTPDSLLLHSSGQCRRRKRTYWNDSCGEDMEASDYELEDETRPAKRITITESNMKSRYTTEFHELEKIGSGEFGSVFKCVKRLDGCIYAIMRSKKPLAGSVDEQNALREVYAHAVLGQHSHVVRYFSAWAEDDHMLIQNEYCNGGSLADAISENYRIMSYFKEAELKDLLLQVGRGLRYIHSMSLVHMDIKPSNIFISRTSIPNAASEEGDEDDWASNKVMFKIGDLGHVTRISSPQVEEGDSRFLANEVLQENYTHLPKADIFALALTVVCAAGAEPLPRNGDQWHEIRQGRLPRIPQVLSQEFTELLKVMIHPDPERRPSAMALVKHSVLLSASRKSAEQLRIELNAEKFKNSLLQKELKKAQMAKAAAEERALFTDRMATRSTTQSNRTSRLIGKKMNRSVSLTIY
ssDAF-12 act = activators of S. stercoralis DAF-12 nuclear receptor. HEK293 ssDAF-12/GRIP1 lit1-tk-luc reporter, luminescence; % of 3 µM dafachronic acid response. actives 1% (n = 370,000). activation, % at 6.8 µM. AID 652126;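 active = activation above the mean over all tested compounds plus 3 SD, cut at about 0.9% in these data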
hgDAF12 agonist = agonists of H. glycines DAF-12 nuclear receptor | HEK293 GAL4-hgDAF12 UAS-luciferase reporter, agonist luminescence; normalized to butyrate control | activation, % at 6.8 µM | actives 1.8% (n = 370,000);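 active = activation above a cutoff set at the mean of all screened compounds plus 3 SD, cut at about 10% in these data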
hcDAF12 agonist = activators of H. contortus DAF-12 nuclear receptor | HEK293 hcDAF-12 lit1-tk-luc reporter, luminescence; 0% DMSO, 100% Δ7-dafachronic acid | activation, % at 6.8 µM | actives 1.4% (n = 370,000);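 active = activation above the mean of all tested compounds plus 3 SD, cut at about 5.5% in these data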
DAX1 inh-1 = blocks DAX1 repression of SF-1 activated StAR promoter; HEK293T StAR-luciferase reporter, SF-1/DAX-1 repression relief; inhibition, % at 6.8 µM; actives 1.1% (n = 370,000);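 active = inhibition above the mean over all tested compounds plus 3 SD, cut at about 3.6% in these data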;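 also: higher inhibition means more luminescence from relief of DAX-1 repression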
DAX1 inh-2 = inhibitors of human orphan nuclear receptor DAX1 (NR0B1); P51843; HEK293 Gal4-DAX1 luciferase reporter, luminescence; inhibition, % at 6.75 µM; actives 0.99% (n = 340,000);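 active = inhibition above the mean over all tested compounds plus 3 SD, cut at about 4.2% in these data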;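 also: inhibition shows as a rise in luminescence from relieved DAX1 repression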
A number is an active result.

For O=C(Nc1cccc(Cl)c1)c1c(O)c2c(n(Cc3ccco3)c1=O)CCCC2 the results were ssDAF-12 act inactive, hgDAF12 agonist inactive, hcDAF12 agonist inactive and DAX1 inh-1 inactive.
O=C(CCn1nc(-c2ccc(Cl)cc2)ccc1=O)N1CCC2(CC1)OCCO2 was read as Wee1 degr inh inactive, ssDAF-12 act inactive, hgDAF12 agonist inactive, hcDAF12 agonist inactive, DAX1 inh-1 inactive and DAX1 inh-2 inactive.
Screening COc1ccc(C(=O)C2CCCN(CC3CCCCC3)C2)cc1OC (stereo unspecified) returned ssDAF-12 act inactive, hgDAF12 agonist inactive, hcDAF12 agonist inactive and DAX1 inh-1 3.9.
CC(C)C[C@@H]1COc2cccc(N3CCN(C)CC3)c2S(=O)(=O)N1 was read as ssDAF-12 act inactive, hgDAF12 agonist inactive, hcDAF12 agonist inactive and DAX1 inh-1 inactive.
Screening COCCCN=Cc1c(O)[nH]c(=S)[nH]c1=O returned Wee1 degr inh inactive, ssDAF-12 act inactive, hgDAF12 agonist inactive, hcDAF12 agonist inactive, DAX1 inh-1 inactive and DAX1 inh-2 7.0.
CCCCn1c(=O)c(C(=O)NCCc2ccccc2)c(O)c2ccccc21 was read as ssDAF-12 act inactive, hgDAF12 agonist inactive, hcDAF12 agonist inactive, DAX1 inh-1 inactive and DAX1 inh-2 5.1.
`NC(=S)N/N=C/c1coc2ccccc2c1=O` gave Wee1 degr inh inactive, ssDAF-12 act 1.2, hgDAF12 agonist inactive, hcDAF12 agonist inactive, DAX1 inh-1 inactive and DAX1 inh-2 inactive.
Screening CCC(C)C1NC(=O)C2CCCN2C(=O)C(CC(C)C)OC(=O)CCNC(=O)C(C)N(C)C(=O)C(C(C)C)N(C)C1=O (stereo unspecified) returned ssDAF-12 act inactive, hgDAF12 agonist inactive, hcDAF12 agonist inactive, DAX1 inh-1 3.7 and DAX1 inh-2 inactive.
`O=C(Nc1ccccc1)c1c(O)c2c(n(Cc3ccco3)c1=O)CCCC2` gave Wee1 degr inh inactive, ssDAF-12 act inactive, hgDAF12 agonist inactive, hcDAF12 agonist inactive, DAX1 inh-1 inactive and DAX1 inh-2 4.3.
CC(=O)Nc1ccc(C2CN(C)CC2C(=O)c2ccc(Cl)cc2)cc1 (stereo unspecified) was read as Wee1 degr inh inactive, ssDAF-12 act inactive, hgDAF12 agonist inactive, hcDAF12 agonist inactive, DAX1 inh-1 4.2 and DAX1 inh-2 inactive.
Screening O=C(Cn1nc(-c2ccc(Cl)cc2)ccc1=O)N1CCC2(CC1)OCCO2 returned Wee1 degr inh inactive, ssDAF-12 act inactive, hgDAF12 agonist inactive, hcDAF12 agonist inactive, DAX1 inh-1 inactive and DAX1 inh-2 4.4.
For CCOP(=O)(OCC)C1(C(=O)O)CCCC1 the results were Wee1 degr inh inactive, ssDAF-12 act inactive, hgDAF12 agonist inactive, hcDAF12 agonist inactive, DAX1 inh-1 inactive and DAX1 inh-2 5.1.
Screening O=C(O)c1cc(S(=O)(=O)N2CC3CC(C2)c2cccc(=O)n2C3)ccc1F (stereo unspecified) returned ssDAF-12 act inactive, hgDAF12 agonist inactive, hcDAF12 agonist inactive and DAX1 inh-1 inactive.
COC(=O)C1=C(c2cc3ccccc3o2)C[C@@H]2CC[C@H]1N2C(=O)NCc1ccco1 was read as ssDAF-12 act inactive, hgDAF12 agonist inactive, hcDAF12 agonist inactive, DAX1 inh-1 inactive and DAX1 inh-2 inactive.
CC(C)C[C@H]1COc2cccc(N3CCN(C)CC3)c2S(=O)(=O)N1 was read as ssDAF-12 act inactive, hgDAF12 agonist inactive, hcDAF12 agonist inactive and DAX1 inh-1 4.2.
CN(C)C(=O)Oc1ccc(OCc2nc3ccccc3[nH]2)cc1 was read as Wee1 degr inh inactive, ssDAF-12 act inactive, hgDAF12 agonist 11.1, hcDAF12 agonist inactive, DAX1 inh-1 inactive and DAX1 inh-2 inactive.
Screening O=C1NC(=S)NC(=O)C12C(c1ccc(F)cc1)NC(=S)NC2c1ccc(F)cc1 (stereo unspecified) returned Wee1 degr inh inactive, ssDAF-12 act inactive, hgDAF12 agonist inactive, hcDAF12 agonist inactive, DAX1 inh-1 inactive and DAX1 inh-2 inactive.
Screening CCCCCn1c(=O)c(C(=O)Nc2cccc(C)c2)c(O)c2ccccc21 returned ssDAF-12 act inactive, hgDAF12 agonist inactive, hcDAF12 agonist inactive, DAX1 inh-1 inactive and DAX1 inh-2 inactive.
`Cc1ccc(C2NC(=S)NC(c3ccc(C)cc3)C23C(=O)NC(=O)NC3=O)cc1` (stereo unspecified) gave Wee1 degr inh inactive, ssDAF-12 act inactive, hgDAF12 agonist inactive, hcDAF12 agonist inactive, DAX1 inh-1 inactive and DAX1 inh-2 4.3.
`CCCCCCCCN=Cc1c(O)[nH]c(=O)[nH]c1=O` gave Wee1 degr inh inactive, ssDAF-12 act inactive, hgDAF12 agonist inactive, hcDAF12 agonist inactive and DAX1 inh-1 inactive.
For CN1CC(C(=O)c2ccc(Cl)cc2)C(c2ccc(N(C)C)cc2)C1 (stereo unspecified) the results were Wee1 degr inh inactive, ssDAF-12 act inactive, hgDAF12 agonist inactive, hcDAF12 agonist inactive, DAX1 inh-1 inactive and DAX1 inh-2 4.2.
COc1ccc(NC(=S)NC(NC(=O)CF)C(Cl)(Cl)Cl)cc1[N+](=O)[O-] (stereo unspecified) was read as Wee1 degr inh inactive, ssDAF-12 act inactive, hgDAF12 agonist inactive, hcDAF12 agonist inactive, DAX1 inh-1 inactive and DAX1 inh-2 4.6.
`O=C(Cc1c[nH]c2ccccc12)NNCc1ccc(N(CCCl)CCCl)cc1` gave ssDAF-12 act 48.6, hgDAF12 agonist inactive, hcDAF12 agonist inactive, DAX1 inh-1 inactive and DAX1 inh-2 inactive.
For O=C(Nc1nccs1)c1c(O)c2c(n(Cc3ccco3)c1=O)CCCC2 the results were Wee1 degr inh inactive, ssDAF-12 act 1.3, hgDAF12 agonist inactive, hcDAF12 agonist inactive, DAX1 inh-1 inactive and DAX1 inh-2 inactive.
`c1ccc(CN2CCc3nc4ccccc4cc3C2)cc1` gave ssDAF-12 act inactive, hgDAF12 agonist 12.5, hcDAF12 agonist inactive, DAX1 inh-1 inactive and DAX1 inh-2 inactive.
For CCCCCn1c(=O)c(C(=O)Nc2ccccc2)c(O)c2ccccc21 the results were ssDAF-12 act inactive, hgDAF12 agonist inactive, hcDAF12 agonist 7.8, DAX1 inh-1 inactive and DAX1 inh-2 inactive.
For Cc1ccc2c(c1)CC1(CN2C)C(=O)NC(=O)N(CCc2ccccc2)C1=O (stereo unspecified) the results were Wee1 degr inh inactive, ssDAF-12 act inactive, hgDAF12 agonist inactive, hcDAF12 agonist inactive, DAX1 inh-1 inactive and DAX1 inh-2 inactive.
C=CCCC[C@@H]1OC(=O)CNC(=O)C([C@@H](C)CC)NC(=O)[C@@H]2CCCN2C(=O)C([C@@H](C)CC)OC(=O)[C@H](Cc2ccccc2)N(C)C(=O)[C@H](C(C)C)NC(=O)C1(C)C (stereo partly specified) was read as ssDAF-12 act inactive, hgDAF12 agonist inactive, hcDAF12 agonist inactive and DAX1 inh-1 inactive.
Screening O=C1NC(=O)N(CCC2=CCCCC2)C(=O)/C1=C/c1cccs1 returned Wee1 degr inh inactive, ssDAF-12 act 1.7, hgDAF12 agonist inactive, hcDAF12 agonist inactive and DAX1 inh-1 inactive.
